Experimental data from the supplement of paper PMC3484114.
± gives the standard deviation.

Each compound was assayed on OVCAR-3-derived ovarian cancer stem-like cells (spheroids) (assay: cell growth relative to untreated control; higher = more growth (less inhibition)). Conditions: 2.29 µM; 96 h.
In short: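 OVCAR-3 spheroid-derived stem-like cells were trypsin-dissociated, seeded at 50,000 cells/mL in stem cell medium in ultra-low attachment 96-well plates and preincubated 24 h. Compounds were then added at 2.29 uM for 96 h at 37°C, 5% CO2, in 4 replicate wells. Viability was read as TOX8 resazurin fluorescence (ex 560/em 590 nm) after 4 h. Percent growth was calculated relative to untreated wells after blank subtraction and Grubbs outlier removal.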

Compared with `COc1ccc(CCN(C)CCCC(C#N)(c2ccc(OC)c(OC)c2)C(C)C)cc1OC` (stereo unspecified), `CCN(CC)CCNc1ccc2nc(C)n3c4ccc(OC)cc4c(=O)c1c23` is lower in cell growth: 115 ± 16% for the first, 34.8 ± 9.9% for the second.

Going from `CC(=O)C1=C(O)C2(O)C(=O)c3c(c(C)c4ccc(C)c(O)c4c3O)CC2C(N)C1=O` (stereo unspecified) to `CN(C)[C@@H]1C(=O)C(C(N)=O)=C(O)[C@@]2(O)C(=O)C3=C(O)c4c(O)cccc4C[C@H]3C[C@@H]12`, the cell growth falls from 118 ± 30% to 57.8 ± 20%.

`CCCCCCCCCc1c(Cl)nc(Cl)nc1Cl` and `CCN(CC)CCCC(C)Nc1ccnc(/C=C/c2ccc(Cl)cc2)c1` (stereo unspecified) are within error of each other in cell growth: 113 ± 24% for the first, 84.6 ± 25% for the second.

`CN(C)c1ccc2c(SCC(=O)OCC(=O)[C@@]3(O)CC[C@H]4[C@@H]5CCC6=CC(=O)C=C[C@]6(C)[C@H]5C(=O)C[C@@]43C)c3ccc(N(C)C)cc3nc2c1` and `CC1=C\C(O)CC(=O)Cc2nc(co2)C(=O)N2CCC=C2C(=O)OC(C(C)C)C(C)/C=C/C(=O)NC/C=C\1.CCC1NC(=O)C(NC(=O)c2ncccc2O)C(C)OC(=O)C(c2ccccc2)NC(=O)C2CC(=O)CCN2C(=O)C(Cc2ccc(N(C)C)cc2)N(C)C(=O)C2CCCN2C1=O` (stereo unspecified) are within error of each other in cell growth: 59.1 ± 8.1% for the first, 80.8 ± 20% for the second.

First: Nc1nncs1
Second: Nc1ncnc2c1nnn2[C@@H]1O[C@H](CO)[C@@H](O)[C@H]1O
The cell growth of the first is higher: 98.4 ± 22% for the first, 23.1 ± 4.4% for the second.

`CC(=O)[O][Hg].c1ccc2c(c1)ccc1ccccc12` and `O=C1C(c2cnc3ccccc3n2)=C(O)c2ccccc21` are within error of each other in cell growth: 132 ± 32% for the first, 197 ± 48% for the second.

`CN(C)c1ccc(/C=C2\CCc3ccccc3C2=O)cc1Br` and `CN(C)c1ccc(/C=C2/C=Cc3ccccc32)cc1` are within error of each other in cell growth: 91.4 ± 12% for the first, 101 ± 8.1% for the second.

First: Nc1ncnc2c(C3OC(CO)C(O)C3O)[nH]nc12 (stereo unspecified)
Second: CN(CO)c1nc(N(C)CO)nc(N(C)CO)n1
The cell growth of the first is lower: 23.9 ± 5.3% for the first, 83.5 ± 18% for the second.

`CC(=O)C(N1CCCCC1)C(O)(C(F)(F)F)C(F)(F)F` (stereo unspecified) and `CSCC(CO)NC(=O)/C=C/c1c(C)[nH]c(=O)[nH]c1=O` (stereo unspecified) are within error of each other in cell growth: 107 ± 38% for the first, 82.8 ± 9.5% for the second.

First: Cc1ccc([N+](=O)[O-])cc1NC(=O)c1cccc([N+](=O)[O-])c1O
Second: C[n+]1ccc(Nc2ccc(NC(=O)c3ccc(Nc4cc[n+](C)c5ccc([N+](=O)[O-])cc45)cc3[N+](=O)[O-])cc2)cc1
The cell growth of the first is higher: 146 ± 41% for the first, 70 ± 17% for the second.

`COc1ccc2[nH]c3c(C)c4ccncc4c(C)c3c2c1` was tested, and the cell growth was 65.8 ± 11%.
